From PubChem BioAssay AID624330 (Southern Research Specialized Biocontainment Screening …, 2012)
Values joined by “and” are separate entries in the source; they are usually repeats but may differ in a detail not shown here. Identical values can stand only once. The campaign covered roughly 340,000 compounds. About 2,100 (0.62%) were called active.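 How the source made its calls: active means first-screen hits whose inhibition reached a set limit at any dose in the follow-up dose series; inconclusive means inhibition above the set first-screen limit but never retested; inactive means the rest.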 A selection follows. Results with a measured potency or affinity are listed apart.

These compounds were tested against Rac GTPase-activating protein 1 (Homo sapiens) (UniProt Q9H0H5) (assay: blockers of MgcRacGAP-driven Rac1 GTP hydrolysis – biochemical, ADP Hunter fluorescence, primary and confirmatory, confirmation (AID 624330;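 further: fluorescence reports GDP produced by GAP-driven GTP hydrolysis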)). Settings: MgcRacGAP-stimulated Rac1 GTP hydrolysis, at 30 µM, active compounds read high, GST-tagged Rac1 F28L mutant substrate.
Chain of Rac GTPase-activating protein 1 (Homo sapiens) (Q9H0H5 whole entry, looked up): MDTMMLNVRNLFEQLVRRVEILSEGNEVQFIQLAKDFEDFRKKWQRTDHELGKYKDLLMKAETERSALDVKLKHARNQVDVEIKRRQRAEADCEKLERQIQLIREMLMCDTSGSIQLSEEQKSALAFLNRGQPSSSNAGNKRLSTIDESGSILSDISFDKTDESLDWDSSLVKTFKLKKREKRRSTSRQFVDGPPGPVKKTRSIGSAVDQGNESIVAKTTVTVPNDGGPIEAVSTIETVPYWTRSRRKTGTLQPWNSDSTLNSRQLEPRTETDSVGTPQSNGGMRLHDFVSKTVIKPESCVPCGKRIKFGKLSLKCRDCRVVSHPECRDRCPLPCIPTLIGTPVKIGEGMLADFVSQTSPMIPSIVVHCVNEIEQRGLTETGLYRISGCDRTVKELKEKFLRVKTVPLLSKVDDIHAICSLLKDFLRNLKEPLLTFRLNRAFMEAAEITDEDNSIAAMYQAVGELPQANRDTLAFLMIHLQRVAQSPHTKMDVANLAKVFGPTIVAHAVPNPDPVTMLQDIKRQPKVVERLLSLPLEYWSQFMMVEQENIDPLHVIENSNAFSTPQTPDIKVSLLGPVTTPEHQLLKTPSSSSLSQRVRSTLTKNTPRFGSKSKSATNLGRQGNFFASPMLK

inhibition, inactive:
O=C(NCCO)c1ccc(-c2nnc(N3CCOCC3)c3ccccc23)cc1 1.36%, O=C1CCc2cc(S(=O)(=O)Nc3ccc(F)cc3)cc3c2N1CC3 6.87%, N=C(N)c1ccccc1 2.01% and 4.94%, N=C(N)c1ccc(O)cc1 3.97%, O=[N+]([O-])c1ccc(C=CC=Cc2ccccc2)cc1 5.54%, O=[N+]([O-])/C=C\c1ccc(N2CCOCC2)cc1 24%, O=[N+]([O-])/C=C/c1cn(Cc2ccccc2)c2ccccc12 4.89%, Cc1cccc(Cn2cc(/C=C/[N+](=O)[O-])c3ccccc32)c1 3.28%, CS(=O)(=O)N(CC(=O)NCCSCc1ccco1)c1ccc(Cl)cc1 5.58%, Cc1ccc(N(CC2CO2)S(=O)(=O)c2ccc([N+](=O)[O-])cc2)cc1 (stereo unspecified) 4.81%, COC(=O)c1ccc(NC(=O)C2CCN(C(=O)Nc3ccccc3)CC2)cc1 5.55%, O=[N+]([O-])c1ccc(N2CCCC2)c([N+](=O)[O-])c1 6.43%, O=[N+]([O-])c1cc(C(F)(F)F)ccc1N1CCN(CCO)CC1 4.15%, Cc1nn(CC(=O)Nc2ccc3c(c2)OCCO3)c(C)c1[N+](=O)[O-] 0.26%, CCOC(=O)/C=C/c1cnn(-c2ccccc2)c1 6.95%, O=C(O)/C=C/c1cnn(-c2ccccc2)c1 2.55%, CCN=C1S/C(=C\c2cc(Cl)c(OC)c(OC)c2)C(=O)N1CC 4.7%, O=C(NNS(=O)(=O)c1ccc(F)cc1)c1ccc(O)cc1 6.98%, COc1ccc(Cn2nnnc2CN2CCOCC2)cc1 7.47%, CCOC(=O)Cn1nnnc1CN1CCN(c2ccc(OC)cc2)CC1 14.7%, C=CCN(c1ccccc1)S(=O)(=O)c1cccc(C(=O)Nc2ncccc2O)c1 -0.92%, Cc1ccc(N(C(=O)Cn2nnc(-c3ccccc3F)n2)C(C(=O)NC2CCCC2)c2ccncc2)cc1 (stereo unspecified) 6.05%, COc1ccc(OC)c(-c2csc(NC(=O)COC(=O)c3ccc(NC(=O)CC#N)cc3)n2)c1 5.16%, Cc1cc(C(=O)NC(C)C2CCCO2)cs1 (stereo unspecified) -7.59%, CCCn1c(=O)c2ccccc2n2c(SCCOc3ccccc3)nnc12 4.68%, CCCn1c(=O)c2ccccc2n2c(SCC(N)=O)nnc12 18.7%, Cc1ccc(NC(=O)CN(C)S(=O)(=O)c2ccc3c(c2)n(C)c(=O)c(=O)n3C)cc1 7.39%, CCOC(=O)C(=NC(C)CC)NNc1ccc(Br)cc1 (stereo unspecified) 9.58%, O=[N+]([O-])c1cccc(CN2CCN(c3ncccn3)CC2)c1 25.4%, O=C(CN1CCN(C(=O)c2ccco2)CC1)Nc1cccc([N+](=O)[O-])c1 4.6%, O=C(c1ccco1)N1CCN(Cc2cccc(F)c2)CC1 14.6%, O=[N+]([O-])c1ccc(S(=O)(=O)N2CCN(Cc3ccco3)CC2)cc1 15.9%, O=[N+]([O-])c1cccc(CN2CCCCCC2)c1 10.9%, O=C(c1c(Cl)cccc1Cl)N1CCCCCC1 7.13%, O=[N+]([O-])c1ccc(N2CCN(Cc3cccc([N+](=O)[O-])c3)CC2)cc1 0.8%, O=C(c1c(Cl)cccc1Cl)N1CCN(c2ncccn2)CC1 14.4%, C[C@H](NC(=O)C1CC(=O)N(c2ccc3c(c2)OCCO3)C1)C(=O)N1CCCCC1 (stereo partly specified) 7.93%, CCC(CC)NC(=O)COC(=O)c1cc(Br)ccc1Cl 7.43%, CC(C)NC(=O)CN(Cc1ccc(F)cc1)C(=O)CCC(=O)Nc1ccccn1 4.82%, CC(=O)c1ccc(N=Nc2ccc(C)cc2)cc1 3.59%, COc1ccc(C(C)=O)cc1CN1C(=O)NC2(CCCCCC2)C1=O -0.57%, Cc1ccc(S(=O)(=O)N(C)CCN(C)S(=O)(=O)c2ccc(C)cc2)cc1 6.45%, Cc1cccc(OCC(=O)N(Cc2ccc(F)cc2)C2CCS(=O)(=O)C2)c1C (stereo unspecified) 9.11%, O=C(N/N=C/C(Cl)=C/c1ccccc1)c1ccccn1 2.22%, COc1ccc(-c2csc3nc(C)n(-n4cccc4)c(=O)c23)cc1OC 2.59%, CCCCOC(=O)C1=C(C)Nc2ncnn2C1c1ccc(OCC)c(OC)c1 (stereo unspecified) 4.44%, O=C(NNC(=O)C1CC=CCC1)c1ccccc1O (stereo unspecified) -10.1%, O=C(NC(=S)Nc1ccc(F)cc1)C1CCCCC1 6.1%, O=C(Nc1nccs1)C1CC=CCC1 (stereo unspecified) 0.32%, COC(=O)c1ccc(NC(=S)Nc2ccc3ccccc3c2)cc1 15.3%, COC(=O)c1ccc(NC(=S)Nc2ccccc2)cc1 5.58%, CC(=O)Nc1ccc(NC(=S)NC(=O)C2CCCC2)cc1 9.09%, Cc1nn(Cc2ccccc2)c(C)c1NC(=O)CSc1nnc(-c2cc(Cl)ccc2O)n1C 3.78%, COc1ccccc1-c1nnc(SCC(=O)c2c(N)n(C3CC3)c(=O)[nH]c2=O)o1 4.98%, O=C(CCC1CCCN(C(=O)c2ccc3c(c2)OCO3)C1)NCc1ccc(F)c(F)c1 (stereo unspecified) 6.44%, CCCC(=O)Nc1c(-c2ccccc2)c(=O)c(C)nn1-c1ccccc1 -2.47%, Cc1cccc(NC(=O)CSCc2cc(=O)n3c(C)csc3n2)c1C -9.75%, CCOCCCNC(=O)C(=O)NCCCOCC 6.87%, CCOCCCNCC(=O)NC1(C)C2CCC(C2)C1(C)C (stereo unspecified) 14.5%, CC(NC(=O)CNC(=O)c1cccc(Cl)c1)c1ccccc1 (stereo unspecified) 0.16%, CCCCNc1c(-c2ccc(-c3ccc(C(C)=O)cc3)c(OC)c2)nc2cc(C)ccn12 4.91%, Cc1c(Cc2ccccc2)c(=O)oc2c(C)c(OCC(=O)N[C@@H](Cc3ccccc3)C(=O)O)ccc12 1.68%, C[C@@H]1CN([C@@H](C)CO)C(=O)c2cc(NC(=O)Nc3ccc4c(c3)OCO4)ccc2O[C@H]1CN(C)S(=O)(=O)c1cn(C)cn1 11.5%, CC12CCC3C(=CCc4cc(O)ccc43)C1CC(=NO)C2O (stereo unspecified) 27.1%, COc1ccc2c(c1)CC=C1C2CCC2(C)C(=O)C(=NO)CC12 (stereo unspecified) 5.55%, CCc1n[nH]c(=S)n1/N=C/c1cc(Br)c(O)c(OC)c1 14.8%, Cc1nnc(C)n1/N=C/c1cc(Br)cc(Br)c1O 13.7%, CCN=c1scc(C)n1/N=C/c1ccc(O)c(O)c1O -35.3%, Oc1c(Br)cc(/C=N/n2c(-c3ccccc3)n[nH]c2=S)cc1Br 17.3%, COc1cc(/C=N/N2C(=O)CSC2=S)cc(Br)c1O 24.4%, COc1cc(/C=N/N2C(C)CCCC2C)cc(Br)c1O (stereo unspecified) 10.5%, COc1cc2ncnc(NCc3ccc(F)cc3)c2cc1OC 5.92%, COc1ccc(-n2cnnc2SCC(=O)Nc2cc(C)on2)cc1 0.92%, Cc1nn(-c2nc3ccccc3[nH]2)c(N)c1-c1ccc(Cl)cc1 14.1%, COc1ccc(NC(=O)[C@@H]2CCCN2S(=O)(=O)c2cccc3cccnc23)cc1 7.98%, Cc1c(N2C(=O)CSC2c2ccc(F)cc2)c(=O)n(-c2ccccc2)n1C (stereo unspecified) -1.84%, Cc1cc(C)n(CC(=O)N2N=C(C(F)F)CC2(O)C(F)F)n1 (stereo unspecified) 5.91%, O=C(CC1C[C@H](C(=O)N2CCCCC2)[C@@]2(CCc3ccccc3)c3[nH]c4ccccc4c3CCN2C1=O)NCCc1ccccn1 (stereo partly specified) 10.2%, C=CCn1c(=S)[nH]c2sc3c(c2c1=O)CCC3 14.3%, COCCCn1c(=S)[nH]c2sc3c(c2c1=O)CCCS3 7.39%, Cc1ccc(-n2c(=S)[nH]c3sc4c(c3c2=O)CCc2ccccc2-4)cc1 4.2%, CCn1c(=S)[nH]c2sc3c(c2c1=O)CCCC3 47.9%, CN(C)CCCn1c(=S)[nH]c2sc3c(c2c1=O)CCCC3 26.2%, C=CCn1c(=S)[nH]c2sc3c(c2c1=O)CCCC3 13.8%, CCCn1c(=S)[nH]c2sc3c(c2c1=O)CCCC3 2.13%, CCOc1ccc(-n2c(=O)[nH]c3sc4c(c3c2=O)CCCC4)cc1 12.1%, COc1ccc(/C(C)=N/NC(=S)Nc2cc(C)ccc2C)cc1 -5.64%, CCOC(=O)C1C(=O)CC(C)(O)C(C(=O)OCC)C1c1ccc([N+](=O)[O-])cc1 (stereo unspecified) 11.4%, COc1ccc(N2CCN(c3nc4cc(C)ccc4cc3C=O)CC2)cc1 2.5%, Cc1ccc(C2=NN(C(=O)CSc3nc4ncc(Cl)cc4[nH]3)C(c3ccco3)C2)cc1 (stereo unspecified) 5.98%, C/C(=N\NC(=O)Cn1cnc2ccccc21)c1cccs1 4.15%, COc1ccc2c3n(nc2c1)CCN=C3c1ccc(C)cc1 4.94%, COc1cccc(-c2cc(C(=O)NC3CCCCC3)no2)c1 6.22%, O=C(NCc1ccccc1)C12CC3CC(CC(Br)(C3)C1)C2 5.84%, O=C1CCC(=O)N(c2ccccc2)N1 3.91%, O=C1CCN(S(=O)(=O)c2ccccc2)N1 -45.5%
